# According to PubChem BioAssay (Tox21):
# Records with an inconclusive call do not appear. Values without a mark were called inactive. Activity calls are given as the source filed them. Calls come from the whole dose curve; as a rule, active = well fitted activation curve with a large enough effect in the repeat runs; inconclusive = weak or mixed curves; inactive = flat fitted curve, though single readings scatter.
# Experiment: Caspase-3/7 induction in HepG2 cells by small molecules, qHTS assay (AID 1346978); note: nearly all actives have a fitted effect of over 15% in size
# Settings: HepG2 caspase-3/7 activation, Caspase-Glo luminescence, 17 h; series mostly up to 92.4 µM; caspase activation: at the top concentration
# From the text: National Center for Advancing Translational Sciences [NCATS] NIH Chemical Genomics Center [NCGC] U.S. Environmental Protection Agency [EPA] National Institutes of Environmental Health Sciences [NIEHS] National Toxicology Program [NTP] Assay overview: Apoptosis is a process of programmed cell death and plays a central role in the development of multicellular organisms. It is a highly regulated process and induces cell death by activating caspases, which are the members of cysteine aspartic acid-specific protease (caspase) family. Caspases involved in apoptosis are classified by their mechanism of action as initiator caspases (caspase-2, -8, -9 and -10) and executioner caspases (caspase-3, -6, and -7). Inhibition of apoptosis results in number of cancers, autoimmune diseases, inflammatory diseases and viral infection. To identify small molecule compounds that induce apoptosis, a homogeneous, luminescent Caspase-Glo 3/7 assay was used. Wild type HepG2 cells were used to screen Tox21 libraries for identifying caspase-3/7 activity inducers.
# Assay Protocol Summary: HepG2 cells were dispensed at 2,000 per well in 5uL of culture medium into white solid bottom 1536-well plates (Corning Life Sciences, Corning, NY) using a Multidrop Combi (Thermo Scientific, Waltham, MA) dispenser. The assay plates were incubated at 37 C and 5% CO2 for 5hr, and then 23nL of compounds dissolved in DMSO and positive control were transferred using a Pintool station (Wako, San Diego, CA). The assay plates were incubated at 37C and 5% CO2 for 17hr. For caspase-3/7 activity read, 4uL of Caspase-Glo 3/7 reagent (Promega Corporation, Madison, WI) was added to each well of the assay plates using Flying Reagent Dispenser (FRD, Aurora Discovery, San Diego, CA) and incubated the assay plates at room temperature for 30min. The luminescence signal was quantified using a ViewLux plate reader (Perkin Elmer, Shelton, CT).
# % is set by controls: 0 for no effect and ±100 for the full control effect; potency is the fitted concentration of half-maximal effect.
Compound,caspase activation,Potency
C=CC(=O)[O-].C=CC(=O)[O-].[Zn+2],-2.32%,–
CCC1(CO)COCOC1,-2.67%,–
CC(=O)N/N=C/c1ccc([N+](=O)[O-])o1,1.81% [at 42.5 µM],–
CCCC(=O)C(=O)O,0.0492%,–
O=C(O)c1ccc(OCCCOc2ccc(C(=O)O)cc2)cc1,-0.446% [at 42.5 µM],–
CC(C)C(O)(c1ccc(OC(F)(F)F)cc1)c1cncnc1 (stereo not given),4.52%,–
CCOC(=O)c1ccc(OCCN2C[C@H](O)[C@@H](O)[C@H](O)[C@H]2CO)cc1,0.0989% [at 42.5 µM],–
CCCCCCCCC(CCCCCC)C(=O)O (stereo not given),-1.08%,–
Oc1cc2c(cc1O)[C@H]1c3ccc(O)c(O)c3OC[C@@]1(O)C2,1.15%,–
CCCCCCCCOc1ccc(C(=O)O)cc1,-6.18%,–
O=c1cc(-c2ccccc2)oc2ccc3ccccc3c12,-16.1%,–
C=CC(C)(CCC=C(C)C)OC(=O)CC(C)C (stereo not given),0.0079%,–
CC(C)C[C@H](NC(=O)[C@H](CCc1ccccc1)NC(=O)CN1CCOCC1)C(=O)N[C@@H](Cc1ccccc1)C(=O)N[C@@H](CC(C)C)C(=O)[C@@]1(C)CO1,–,266 nM (active)
CCC(=O)C1CC(C(C)C)CC=C1C (stereo not given),-0.951%,–
Cc1ccccc1N=C(N)Nc1ccccc1C,-1.47%,–
C1C[C@@H]2[C@H]3CC[C@H](C3)[C@@H]2C1,2.47%,–
C=C/C(C)=C/C/C=C(\C)CCC=C(C)C,1.08%,–
COC(=O)[C@H]1[C@H]2C[C@@H]3c4[nH]c5cc(OC)ccc5c4CCN3C[C@H]2C[C@@H](OC(=O)/C=C/c2ccc(O)c(OC)c2)[C@@H]1OC,5.48% [at 42.5 µM],–
CC(CN(C)C)C(C)(O)Cc1ccc(Cl)cc1 (stereo not given),-0.563% [at 42.5 µM],–
COc1ccccc1N1CCN(CCCCNC(=O)c2ccc(-c3ccc(C(C)=O)cc3)cc2)CC1,-0.114% [at 42.5 µM],–

Compound,caspase activation,Potency
CC(=O)c1cc2ccccc2s1,1.68% [at 42.5 µM],–
CCOC(=O)[C@H](CCc1ccccc1)N[C@@H](C)C(=O)N(CC(=O)O)C1Cc2ccccc2C1,0.944% [at 42.5 µM],–
CN1CC(=O)N2[C@H](c3ccc4c(c3)OCO4)c3[nH]c4ccccc4c3C[C@@H]2C1=O,-1.02% [at 42.5 µM],–
C=C(C)C(=O)OCCCCCCCCCCCCC,-0.888%,–
CNC(=O)c1cnn(-c2nc(N)c3ncn([C@@H]4O[C@H](CO)[C@@H](O)[C@H]4O)c3n2)c1,1.48% [at 42.5 µM],–
Clc1ccc(Nc2nnc(Cc3ccncc3)c3ccccc23)cc1,-0.336% [at 42.5 µM],–
CC1(CN2CCC(n3c(=O)[nH]c4ccccc43)CC2)OCc2ccccc2-n2cccc21 (stereo not given),-1.65% [at 42.5 µM],–
N#CCCN(CCO)CCO,0.177%,–
O=C(O)CCC(=O)C(=O)O,-0.0163%,–
CC(CO)CO,0.72%,–
C(=C\c1ccccc1)/c1ccccc1,-6.5%,–
CO[C@]1(NC(=O)CSC(F)F)C(=O)N2C(C(=O)O)=C(CSc3nnnn3CCO)CO[C@H]21,-1.43% [at 42.5 µM],–
C=CCc1ccccc1OCC(O)CNC(C)C (stereo not given),1.2% [at 42.5 µM],–
C=C(C)CCCC(C)CCO (stereo not given),1.12%,–
O=C1NCCN1CCO,1.52%,–
CCCCCC#CC(=O)OC,-0.61%,–
Cc1cccc(O)c1N,0.148%,–
C=C(C)C(=O)OCCOCCOC(=O)C(=C)C,-0.289%,–
CCOC(=O)c1ccccc1C(=C1C=C(Br)C(=O)C(Br)=C1)c1cc(Br)c(O)c(Br)c1,0.326% [at 42.5 µM],–
CC1=C(Br)C(=O)C(Br)=C/C1=C(/c1ccccc1S(=O)(=O)O)c1cc(Br)c(O)c(Br)c1C,-11.2% [at 42.5 µM],–
